# Reference: PubChem BioAssay (EPA / NIEHS)
# “And” between values parts separate entries of the source, which are not always exact repeats. Equal values may be shown once. The source made the active and inactive calls. How the source made its calls: active means hit-call score of the fitted dose curve at least 0.9, where 1 is the maximum; inconclusive means response in the unintended direction; inactive means score below 0.9.
# System: Thyroperoxidase (TPO), gene 54314
# Experiment: CCTE_Simmons_AUR_rTPO: CCTE's Amplex UltraRed Assay for Thyroperoxidase (TPO) Inhibition, Simmons Lab (AID 2283662);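 on AC50: potency for loss of signal meaning inhibition of peroxidase activity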
# Description: CCTE_Simmons_AUR_rTPO is a biochemical, single-readout assay that uses microsomes from rat thyroid gland in a tissue-based cell-free assay. Measurements were taken 0.5 hour after chemical dosing in a 384-well plate.CCTE_Simmons_AUR_rTPO is the assay component measured from the CCTE_Simmons_AUR_rTPO assay. It is designed to make measurements of thyroperoxidase (TPO) activity as detected with fluorescence intensity signals using the Amplex UltraRed technology as a form of enzyme activity reporter.Data from the assay component CCTE_Simmons_AUR_rTPO was analyzed at the endpoint, CCTE_Simmons_AUR_rTPO, in the positive analysis fitting direction relative to DMSO as the negative control and baseline of activity. Using a type of enzyme reporter, the Amplex UltraRed assay, loss-of-signal activity can be used to understand decreased peroxidase activity in the presence of excess […]. To generalize the intended target to other relatable targets, this assay endpoint is annotated to the oxidoreductase intended target family, where the subfamily is peroxidase.
# As described previously (Paul et al., 2014), the AUR substrate was repurposed to detect peroxidase (ie, TPO) activity in the presence of excess H2O2 for the AUR-TPO assay. The reaction profile for the 384-well format AUR-TPO assay is scaled to an 80 ul assay volume containing 25 uM AUR, 300 uM H2O2, and 5 ug microsomal protein in 200 mM phosphate buffer. The assay concentration of thyroid microsomal protein was approximately […]. First, rat microsomes containing TPO and diluent 200mM potassium phosphate buffer were added to opaque, black 384-well plates (Greiner, BioExpress; Kaysville, Utah) using an automated liquid handler (BioTek MicroFlo; Winooski, Vermont) with a plastic 5 ul tubing cassette. Similarly, AUR was added next by automated liquid handling. Test compounds were administered using a HDRT as described earlier to achieve a 0.5% final DMSO concentration. Finally, H2O2 (300 uM, final concentration) was then added by the BioTek MicroFlo to initiate the reaction. Microplates were incubated at 37C in the dark for 30min. Plates were then shaken on a fluorescence plate reader (FLUOStar Optima, BMG LabTech; GmbH, Germany), and endpoint fluorescence (top read) was measured using 10 flashes per well at 544/590nm excitation/emission. Three biological replicates of technical singles were run for every chemical concentration tested. A titrated range of MMI served as a positive control for TPO inhibition on each plate of the AUR-TPO screening campaign. Test chemicals were administered as a titrated series of 8 concentrations from 5 nM up to 87.5 uM [final] for 30 minutes prior to single endpoint detection. Dimethylsulfoxide [DMSO] was used as the vehicle control. Methimazole [MMI] was used as the positive control and was administered as a titrated series of 8 concentrations from 1 nM up to 271 uM [final].
SMILES,AC50,outcome
CCCCCCCCCCCCOS(=O)(=O)O,28 µM (active) and 48.7 µM (active),–
N#CS,10.6 µM (active) and 8.87 µM (active),–
Nc1ncn[nH]1,2.24 µM (active),–
COC(=O)Nc1cccc(OC(=O)Nc2cccc(C)c2)c1,0.398 µM (active),–
CCOc1ccc(N)cc1,1.75 µM (active),–
O=C1c2ccccc2C(=O)C1C(=O)C(c1ccccc1)c1ccc(Cl)cc1 (stereo not drawn),32.4 µM (active),–
O=C(O)C1(c2ccc3c(c2)OC[C@H](Cc2ccc(-c4ccccc4)cc2)[C@H]3O)CCCC1,33.4 µM (active),–
CCOP(=S)(OCC)O/N=C(\C#N)c1ccccc1,20.7 µM (active),–
CCOP(=S)(OCC)SCS(=O)(=O)C(C)(C)C,43.8 µM (active),–
CN(N=O)C(N)=O,58.9 µM (active),–
CN(C)C(=S)S,30.8 µM (active),–
COc1ccc(N)cc1,1.44 µM (active),–
O=C(NC(=O)c1c(F)cccc1F)Nc1ccc(Cl)cc1,25.4 µM (active),–
O=c1[nH]c(=O)n(Cl)c(=O)n1Cl,–,inactive
O=C(CCl)Nc1ccccc1,16 µM (active),–
CCCSP(=S)(OCC)Oc1ccc(SC)cc1 (stereo not drawn),–,inactive
O=C(CBr)c1ccc(O)cc1,6.82 µM (active) and 5.72 µM (active),–
N#CCC#N,7.66 µM (active),–
COc1ccccc1N,0.39 µM (active),–
CCCCCCCCCCCCc1cccc(S(=O)(=O)O)c1,39.4 µM (active),–
CC(C)(C)c1ccccc1O,–,inactive
O=S1(=O)OC(c2cc(Br)c(O)c(Br)c2)(c2cc(Br)c(O)c(Br)c2)c2ccccc21,25.9 µM (active),–
Nc1ccc(N)cc1,5.63 µM (active),–
